An excerpt weighted towards active compounds, which were near 15% of everything screened.
Sm TGR block = inhibitors of Schistosoma mansoni thioredoxin glutathione reductase | Q962Y6 | Potency, µM (series often up to 114 µM), for the others: at the top dose activity change, negative = inhibition, actives largely listed as inhibitors | purified TGR, DTNB reduction, TNB absorbance 405 nm | actives 3% (n = 360,000) | AID 485364; further: potency means the concentration at half of the fitted maximal effect; on the % scale 0 is the no-effect control and ±100 the full control effect; nearly all actives have a fitted effect of over 60% in size
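TGR 20 nM + NADPH 100 uM (dispensed conc.), cpd preinc 15 min RT; start with NADPH (500 uM addition) then DTNB (15 mM addition). Kinetic TNB absorbance, 405 nm filter. Four-parameter Hill fit across titration.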
SARS PLP yeast = inhibitors of SARS-CoV papain-like protease in yeast; AID 485353; Potency, µM (doses to about 32.9 µM), for the others: top-dose activity, positive = growth rescue, hits mostly activators; S. cerevisiae expressing SARS-CoV PLpro, growth rescue; actives 0.19% (n = 330,000); calls by dose curve; further: potency means the concentration at half of the fitted maximal effect; 0% is about no effect; nearly all actives have a fitted effect of over 55% in size
Pf growth 48h = P. falciparum growth inhibition at 48 hours (one generation); P. falciparum luciferase growth in erythrocytes, 48 h; actives 5.9% (n = 310,000); Potency, µM (doses to about 28.7 µM), for the others: at the top dose activity change, negative = inhibition, actives largely listed as inhibitors; further: potency means the concentration at half of the fitted maximal effect; on the % scale 0 is the no-effect control and ±100 the full control effect
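A one-generation exposure of luciferase-tagged malaria parasites in RPMI 1640/Albumax erythrocyte culture, 37 C and 5% CO2. Inhibition is inferred from decreased luminescence after adding detection reagent.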
HCMV antiviral = blocks human cytomegalovirus replication; actives 4.5% (n = 410,000); HFF cells, HCMV-luciferase reporter, 72 h; active compounds read low; activity change, negative = inhibition, % at 57.5 µM; in the data active means activity change below about -60%; inconclusive means no clear call, values can overlap the other calls; inactive means above about -39%; further: on the % scale 0 is the no-effect control and ±100 the full control effect
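Steps: HFFs plated, 16 h 37C; compounds added; HCMV-luciferase added to MOI 1 PFU/cell; 72 h 37C; OneGlo reagent, 5 min room temperature; luminescence read, normalized to controls.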
Pf growth 96h = inhibits malaria parasite growth, 96 h | actives 6.9% (n = 320,000) | P. falciparum luciferase reporter growth, 96 h | AID 504834 | Potency, µM (series often up to 28.7 µM), for inactives: at the highest dose activity change, negative = inhibition, usual class: inhibitors; further: potency means the concentration at half of the fitted maximal effect; on the % scale 0 is the no-effect control and ±100 the full control effect
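Luminescence readout: decreased luciferase signal marks inhibited growth of reporter-expressing P. falciparum in infected red cells (2% hematocrit, 0.05% parasitemia final), exposed to compound two generations (96 h, 37 C, 5% CO2).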
HCV inhibitor = blocks hepatitis C virus; Huh7.5.1 HCVcc-Cre infection, luciferase reporter, 44 h; Potency, µM (titrated, usually from 41.8 µM), without a hit: at the highest dose activity change, negative = inhibition, most hits filed as inhibitors; actives 3.4% (n = 340,000); further: potency means the concentration at half of the fitted maximal effect; on the % scale 0 is the no-effect control and ±100 the full control effect
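After 44 h co-culture of compound, cells and HCVcc-Cre (~0.5 moi), substrate is added for 15 min at room temperature and luciferase measured over 15 sec. Cells were seeded at 1,000/well and pre-cultured 4 h.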
* = called active by the depositor; ? = inconclusive; nt = no result shown; [ ] = dose if it differs, or a comment. Unless noted, the call rests on the fitted dose curve; in most records, active means well fitted curve in the direction sought with a large enough effect; inconclusive means small, poorly fitted or top-dose-only effect, or another doubt; inactive means no such curve, though single readings can be large; an effect the other way counts as inactive or inconclusive.

SMILES | Sm TGR block | SARS PLP yeast | Pf growth 48h | HCMV antiviral | Pf growth 96h | HCV inhibitor
Cc1nccn1CCOc1ccc(Cl)cc1 | 4.1% | 0.6% | 2.1% | -6.8 | 37.8% | -7.9%
O=C(O)c1cc(-c2ccco2)nn1-c1ccc(Cl)cc1 | 5.01µM* | 3.6% | 8.9% | -9.0 | 7.2% | 2.8%
C=CC(C)(C)c1[nH]cnc1/C=C1\NC(=O)C(C(C)C)NC1=O (stereo unspecified) | -33.6% | -0.2% | ? | -1.8 | 2.08µM* | ?
CC1CN(CC(=O)NCc2ccc(Cl)cc2)CC(C)O1 (stereo unspecified) | 14.3% | 2.5% | 5.9% | -2.7 | 18.7% | 6.4%
Cc1ccc(NC(=O)COc2cccc3c2OC(C)(C)C3)c(O)c1 | 1.4% | -6.3% | 10.4µM* | 5.5 | ? | ?
CC(NC(=O)COc1ccc(-c2nnco2)cc1)c1ccc(Cl)cc1Cl (stereo unspecified) | -14.8% | 6.6% | ? | -22.4 | 13.1µM* | -3.2%
Cc1ccc(NC(=S)N(CCCN2CCOCC2)Cc2ccccn2)cc1 | -1.9% | -9.9% | 14.7% | 43.7 | 5.2% | -7.1%
CCc1ccccc1NC(=O)c1cc(S(=O)(=O)N2CCCC2)cn1C | 0.1% | nt | nt | -19.0 | nt | nt
O=C(NC1CCSC1=O)C1CCCCC1 (stereo unspecified) | 0.0% | -0.1% | 24.5% | -34.9 | 10.5% | -3.9%
COc1ccc(C(CC(=O)NCc2ccccc2Cl)N2Cc3ccccc3C2=O)cc1OC (stereo unspecified) | -1.5% | nt | nt | -10.2 | nt | nt
O=C(OCC(=O)N1CCN(C(=O)c2ccco2)CC1)c1cc(-c2ccc(Cl)c(Cl)c2Cl)nc2ccccc12 | 0.0% | -6.4% | nt | -0.6 | ? | ?
COc1ccc(NC(=O)CC23CC4CC(CC(C4)C2)C3)cn1 | 9.0% | -7.0% | -17.0% | -16.9 | -0.2% | 21.3%
CN(CC(=O)Nc1ccc(OC(F)(F)F)cc1)C(=O)Cc1cccs1 | nt | -1.8% | nt | -16.1 | nt | -15.2%
O=c1oc(-c2ccccc2)cc2ccccc12 | nt | nt | nt | 83.2 | nt | nt
O=C1NC(c2ccc(Cl)c([N+](=O)[O-])c2)Nc2ccccc21 (stereo unspecified) | 10.4% | 3.3% | ? | -35.7 | ? | ?
COc1ccc(NC(=O)CN2C(=O)NC3(CC(C)CC(C)(C)C3)C2=O)cc1S(=O)(=O)N1CCCCC1 (stereo unspecified) | -4.7% | nt | 13.1µM* | 16.6 | ? | -32.0%
Fc1cc2nc(-c3ccncc3)[nH]c2cc1F | -16.2% | 2.0% | ? | 71.8 | 1.85µM* | -1.0%
CCCn1cc(SCC(=O)NCc2ccco2)c2ccccc21 | ? | -5.0% | 2.08µM* | -6.2 | 6.57µM* | ?
O=C(CNc1cc(S(=O)(=O)N2CCOCC2)ccc1N1CCCC1)Nc1ccc(Cl)cc1 | nt | nt | nt | 21.5 | nt | -25.8%
Cc1ccc(Cl)cc1N1CCN(C(=O)Cn2cnc3sc(C)c(S(=O)(=O)N4CCC(C)CC4)c3c2=O)CC1 | 2.4% | nt | nt | 22.7 | nt | nt
COc1cc(NC(=O)c2cccs2)ccc1NC(=O)c1ccco1 | 2.6% | -3.4% | 44.0% | 41.3 | 12.5% | ?
COc1ccc(CNCCC(c2ccc3c(c2)OCO3)c2ccccc2OC)cc1 (stereo unspecified) | 1.1% | nt | nt | -105.9* | nt | nt
Cc1ccc(-n2nnnc2SCn2nnc3ccccc3c2=O)c(C)c1 | -26.0% | nt | -0.4% | -85.9* | -7.1% | ?
COc1cc(CCCN2C(=O)C(=O)NC[C@@H]2c2ccccc2)cc(OC)c1OC | -3.2% | -0.5% | 5.2% | 6.8 | 4.9% | 2.8%
O=C(NCc1nnc(SCC(=O)N2CCOCC2)o1)c1c(F)cccc1Cl | -1.5% | 1.4% | 31.8% | -6.4 | ? | -14.9%
SMILES | Sm TGR block | SARS PLP yeast | Pf growth 48h | HCMV antiviral | Pf growth 96h | HCV inhibitor
Cc1ccc(C(=O)OCCc2sc[n+](Cc3ccccc3)c2C)cc1 | -14.4% | 7.7% | 1.47µM* | -39.7 | 1.04µM* | 7.4%
COCc1cc(C)nc2sc3c(c12)NC(c1ccccc1C(=O)O)N(c1cccc(C(F)(F)F)c1)C3=O (stereo unspecified) | -0.3% | nt | nt | -27.3 | nt | nt
Cc1ccc(NNc2c(C)nc3ccccc3nc2=O)cc1 | nt | 1.1% | 16.0% | -67.0* | 19.5% | -8.6%
COc1cccc(NC(=O)N2CCc3nc(Nc4ccc(C(C)C)cc4)ncc3C2)c1 | nt | nt | nt | -68.6* | nt | nt
CCN1CCN(c2cc3c(cc2F)c(=O)c(C(=O)O)cn3C2CC2)CC1 | -4.2% | 3.6% | ? | 94.3 | 8.28µM* | -10.3%[8.37 µM]
CN(C)C(=O)O/N=C(\N)COc1ccc(C(C)(C)C)cc1 | 6.0% | -7.3% | 6.57µM* | -100.4* | 11.7µM* | ?
Nc1ncc(Br)cc1S(=O)(=O)NCCC(=O)N1CCN(c2ccccc2)CC1 | 2.4% | 3.1% | 6.57µM* | -17.0 | 34.1% | 3.2%
CC(C)NC(=O)NC(=O)COC(=O)C1(C)CC1(Cl)Cl (stereo unspecified) | 1.3% | 1.0% | 76.1% | 14.6 | 39.3% | 1.9%
COc1ccc(Cn2c3nc4ccccc4nc3c3c(=O)n(Cc4ccco4)cnc32)cc1 | 15.8µM* | -3.3% | 9.28µM* | nt | 1.0% | ?
O=C(CSc1nnc2c(n1)[nH]c1ccc(F)cc12)N1CCOCC1 | 56.1% | -3.1% | 2.9% | -6.2 | 9.8% | 2.3%
Cc1oc(-c2ccc(Cl)cc2)nc1CN1CCCC(C(=O)NCc2ccco2)C1 (stereo unspecified) | -5.3% | 4.0% | 14.0% | 19.2 | ? | 12.6µM*
Cc1[nH]c(SCC(=O)Nc2cc(S(C)(=O)=O)ccc2Cl)nc1Cc1ccccc1 | 3.55µM* | 1.4% | ? | -17.8 | ? | ?
COc1cccc(/C=N/Nc2cc(-n3nc(C)cc3-c3ccccc3)ncn2)c1O | -3.4% | ? | 5.86µM* | -96.1* | -13.7% | 5.62µM*
CCCCNC(=O)c1ccc2c(c1)N(CC)C(=O)c1ccccc1S2 | -8.7% | nt | nt | -20.5 | nt | nt
Cc1c(NC(=O)c2cc(-c3cccc(O)c3)on2)c(=O)n(-c2ccccc2)n1C | -21.8% | nt | nt | -16.9 | nt | nt
CC(=O)n1cc([C@H]2C=C(C(=O)NCc3ccccc3)O[C@@H](OCc3ccc(CO)cc3)C2)c2ccccc21 | ? | -3.3% | ? | -15.3 | 2.08µM* | ?
Cc1cccnc1NC(=O)NC(=O)c1ccc(C(C)(C)C)s1 | -5.8% | -4.9% | ? | 46.0 | 31.1% | -5.8%
O=c1c2ccccc2nc(/C=C/c2ccc(O)cc2)n1CCc1ccccc1 | -11.1% | -12.5% | ? | ? | ? | 12.6µM*
COc1ccc(-c2cc(C(=O)N(C)CC(=O)Nc3ccccc3Br)c3ccccc3n2)cc1OC | -0.9% | -7.4% | 8.28µM* | 12.8 | 9.28µM* | 20µM*

Compound activity (PubChem BioAssay)
